Activation and Potency data for 19 compounds are collected here from PubChem BioAssay (NCATS).

The target in experiment [1] is Cellular tumor antigen p53 (Homo sapiens) (UniProt P04637). Briefly: Primary qHTS for small molecule compounds that upregulate eGFP-tagged delta133p53alpha (in N-terminal) cells. (AID 2060322).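 For Activation: cells pre-induced with doxycycline then dosed without doxycycline; series mostly up to about 56 µM; 0% = DMSO vehicle and 100% = reference activator.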 Note: nearly all actives have a fitted effect of over 75% in size. Note: potency is the fitted concentration of half-maximal effect. The following applies: NCI-H358 eGFP-delta133p53alpha fluorescence, 24 h; activation: hits give high values. An outline of the steps:
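NCI-H358 cells pre-induced 24 h with 10 ng/ml doxycycline for eGFP-delta133p53alpha, plated dox-free and exposed 24 h at 37C to titrated compounds. Fixed, Hoechst-stained; gated GFP peak intensity by laser scanning cytometry, normalized to DMSO (0%) and 57.5 uM 5-azacytidine (100%).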

Experiment [2] has the same target. In words: Primary qHTS for small molecule compounds that upregulate eGFP-tagged delta133p53alpha (in C-terminal) cells. (AID 2060324).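 Note: 0% = DMSO wells and 100% = 57.5 µM 5-azacytidine.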 An outline of the steps: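 Read-out: gated-cell GFP peak intensity (laser scanning cytometer), plate-normalized with DMSO as 0% activity, after 24 h compound exposure at 37C. Cells were C-terminal eGFP-tagged delta133p53alpha NCI-H358, doxycycline-induced (100 ng/ml, 24 h) before plating.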
A general note: In qHTS, concentration-response curves come from the screen itself.

For experiment [3], the target named is Aldehyde dehydrogenase, mitochondrial (Homo sapiens) (UniProt P05091). In words: qHTS for Inhibitors of the Aldehyde Dehydrogenase Family (ALDH2) Validation screens (AID 2061302; active = well fitted inhibition curve with a large enough effect; title and protocol of this record describe different tests; note: potency is the fitted concentration of half-maximal effect).
The nature of experiment [4]: qHTS for Inhibitors of the Aldehyde Dehydrogenase Family (ALDH1A2, ALDH1A3, ALDH2, ALDH3A1) (AID 2061307). For Potency: test system not described further here; potency is the fitted concentration of half-maximal effect. Note: nearly all actives have a fitted effect of over 50% in size.
Experiment [5] concerns the target Aldehyde dehydrogenase 1A1 (Homo sapiens) (UniProt P00352). In words: qHTS for Inhibitors of the Aldehyde Dehydrogenase Family (ALDH1A1) Confirmatory screens (AID 2061316). Note: nearly all actives have a fitted effect of over 65% in size. Note: potency is the fitted concentration of half-maximal effect.
Experiment [6] concerns the target Aldehyde dehydrogenase, mitochondrial (Homo sapiens) (UniProt P05091). In words: qHTS for Inhibitors of the Aldehyde Dehydrogenase Family (ALDH2) Confirmatory screens (AID 2061303; active = well fitted inhibition curve with a large enough effect; title and protocol of this record describe different tests; note: % is set by controls: 0 for no effect and ±100 for the full control effect; nearly all actives have a fitted effect of over 45% in size).
Experiment [7] has as its target Retinal dehydrogenase 2 (Homo sapiens) (UniProt O94788). Briefly: qHTS for Inhibitors of the Aldehyde Dehydrogenase Family (ALDH1A2) Confirmation screens (AID 2061314). Note: nearly all actives have a fitted effect of over 65% in size. Note: potency is the fitted concentration of half-maximal effect.
Experiment [8] addresses Retinaldehyde dehydrogenase 3 (Homo sapiens) (UniProt P47895). In words: qHTS for Inhibitors of the Aldehyde Dehydrogenase Family (ALDH1A3) Confirmatory screens (AID 2061311). Note: nearly all actives have a fitted effect of over 60% in size. Note: potency is the fitted concentration of half-maximal effect.
The target is the same in experiment [9]. In words: qHTS for Inhibitors of the Aldehyde Dehydrogenase Family (ALDH1A3) Validation screen (AID 2061312). Note: nearly all actives have a fitted effect of over 45% in size. Note: potency is the fitted concentration of half-maximal effect.
The target of experiment [10] is Aldehyde dehydrogenase, mitochondrial (Homo sapiens) (UniProt P05091). Briefly: qHTS for Inhibitors of the Aldehyde Dehydrogenase Family (ALDH2) Primary screen (AID 2061308).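 Note: plate controls were vehicle for no effect and reference inhibitor for full effect; nearly all actives have a fitted effect of over 55% in size.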
Experiment [11] concerns the target Retinaldehyde dehydrogenase 3 (Homo sapiens) (UniProt P47895). Briefly: qHTS for Inhibitors of the Aldehyde Dehydrogenase Family (ALDH1A3) Primary screen (AID 2061315).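 Note: plate controls were DMSO vehicle for no effect and reference inhibitor for full effect.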
The nature of experiment [12]: BET inhibitor-based combinations targeting novel dependencies in MECOM-rearranged (r) AML: SET-2 cell line (AID 2202231). Note: potency is the fitted concentration of half-maximal effect; nearly all actives have a fitted effect of over 35% in size. The following applies: SET-2 AML cells viability, CellTiter-Glo luminescence, 48 h; viability: hits give low values, concentration not given here. An outline of the steps: (§1)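 Each compound was tested at eleven concentrations on cells seeded at 500/well. After two days' incubation, ATP-based luminescence reported viability; responses relative to DMSO and blank wells yielded AUC and cell-line-centred Z-AUC.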
(In ATP-based viability assays light output follows the ATP content of the culture.)

A short description of experiment [13]: BET inhibitor-based combinations targeting novel dependencies in MECOM-rearranged (r) AML: OCI-AML3 cell line (AID 2202232). Note: nearly all actives have a fitted effect of over 35% in size. Note: potency is the fitted concentration of half-maximal effect. The following applies: Potency: OCI-AML3 viability. An outline of the steps: as §1
Experiment [14] in a line: BET inhibitor-based combinations targeting novel dependencies in MECOM-rearranged (r) AML: MV-4-11 cell line (AID 2202233). Note: potency is the fitted concentration of half-maximal effect; nearly all actives have a fitted effect of over 45% in size. An outline of the steps: (§2)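 First, 500 cells per well were seeded; next, drugs were pinned as 11-point doses; then plates sat 48 hr in the incubator; finally CellTiter-Glo was added and luminescence read, with AUC and Z-AUC computed.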
The nature of experiment [15]: BET inhibitor-based combinations targeting novel dependencies in MECOM-rearranged (r) AML: UCSD-AML1 cell line (AID 2202235). Note: nearly all actives have a fitted effect of over 40% in size. Note: potency is the fitted concentration of half-maximal effect. An outline of the steps: as §2
The nature of experiment [16]: BET inhibitor-based combinations targeting novel dependencies in MECOM-rearranged (r) AML: AML-191 cell line (AID 2202236; note: nearly all actives have a fitted effect of over 35% in size; note: potency is the fitted concentration of half-maximal effect). An outline of the steps: as §1
Experiment [17] in a line: BET inhibitor-based combinations targeting novel dependencies in MECOM-rearranged (r) AML: AML-194 cell line (AID 2202237; note: nearly all actives have a fitted effect of over 40% in size; note: potency is the fitted concentration of half-maximal effect). An outline of the steps:
as §1

A short description of experiment [18]: BET inhibitor-based combinations targeting novel dependencies in MECOM-rearranged (r) AML: HNT-34 cell line (AID 2202234). Note: nearly all actives have a fitted effect of over 35% in size. Note: potency is the fitted concentration of half-maximal effect. An outline of the steps: as §2

“And” between values parts separate entries of the source, which are not always exact repeats. Identical values can stand only once. Results filed as inconclusive are left out. A number with no mark means an inactive call. The source made the active and inactive calls. Unless noted, calls come from the whole dose curve; as a rule, active = well fitted curve in the direction sought with a large enough effect; inconclusive = small, poorly fitted or top-dose-only effect, or another doubt; inactive = no such curve, though single readings can be large; an effect the other way counts as inactive or inconclusive.

Chain of Cellular tumor antigen p53 (Homo sapiens) (P04637 whole entry, looked up): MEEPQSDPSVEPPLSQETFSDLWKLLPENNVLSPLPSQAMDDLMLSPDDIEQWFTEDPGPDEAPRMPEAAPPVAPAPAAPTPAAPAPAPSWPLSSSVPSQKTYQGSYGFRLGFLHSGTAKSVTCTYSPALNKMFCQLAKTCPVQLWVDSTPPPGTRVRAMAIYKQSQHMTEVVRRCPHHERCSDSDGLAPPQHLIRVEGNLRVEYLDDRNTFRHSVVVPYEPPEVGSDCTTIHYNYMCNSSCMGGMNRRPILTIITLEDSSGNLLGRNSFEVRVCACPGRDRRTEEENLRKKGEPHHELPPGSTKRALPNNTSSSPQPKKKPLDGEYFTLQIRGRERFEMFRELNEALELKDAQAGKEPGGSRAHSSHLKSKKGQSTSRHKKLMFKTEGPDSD

On to `O=C(O)c1cc(=O)c2c(Cl)cc(Cl)cc2[nH]1`, for which the activation in experiment [1] is -19.2%. For the same compound, the Potency entry in experiment [2], in [3], in experiment [4] and in experiment [5] was “inactive” in each case.
As to `Cc1cc(Cn2cnc3c2C[C@@H](C(=O)O)N(C(=O)C(c2ccccc2)c2ccccc2)C3)ccc1N`, the activation in experiment [1] was -13.9%. For the same compound, the Potency result in experiment [2], in [3], in experiment [6] and in experiment [7] was “inactive” throughout.
As for `NC(=O)c1cc[n+](CC2=C(C(=O)O)N3C(=O)[C@@H](NC(=O)[C@@H](c4ccccc4)S(=O)(=O)[O-])[C@H]3SC2)cc1`, the activation in experiment [1] was -28.8%. The Potency result in experiment [2], in [3], in experiment [4], in experiment [8] and in experiment [7] was “inactive” each time.
As to `CC1CN(S(=O)(=O)c2cccc3cnccc23)CCN1` (stereo not given), in experiment [1], the activation is -66.5%. The Potency result in experiment [2], in [3], in [6], in experiment [4], in experiment [8] and in [7] was “inactive” throughout. Besides, in experiment [5], the Potency result was “inactive”.
For the compound `O=C(O)/C(=C/c1c(C(=O)O)[nH]c2cc(Cl)cc(Cl)c12)c1ccccc1`, in experiment [1], the activation was 12.5%. Also, the Potency entry in [2], in [3], in [8] and in experiment [9] was “inactive” throughout. Also, the Potency in experiment [4] is 11.3 µM (active).
`CCCCN(CC)c1nc(C)nc2c1c(C)cn2-c1c(C)cc(C)cc1C`: the activation in experiment [1] was 34.4% and -11%. The Potency result in experiment [2], in experiment [3], in experiment [4], in experiment [10] and in [11] was “inactive” in each case. Also, the Potency in [9] is 1.26 µM (active) and 12.6 µM (active).
As to `CCN1C(=O)C=CC1=O`, the activation in experiment [1] is -15.7%. For the same compound, the Potency result in experiment [2], in experiment [6], in [4], in experiment [8], in experiment [7] and in experiment [5] was “inactive” throughout. Further, the Potency in [3] was 12.6 µM (active).
Take `CN(C)C(=O)/N=N/C(=O)N(C)C`: the activation in experiment [1] is -3.88%. Besides, the Potency entry in [2], in experiment [3] and in experiment [4] was “inactive” each time. The Potency in experiment [7] was 12.7 µM (active).
For the compound `O=C(O)CCc1nc(-c2ccccc2)c(-c2ccccc2)o1`, in experiment [1], the activation was -3.34% and -25.4%. The Potency entry in experiment [2], in experiment [3], in experiment [10], in [9] and in experiment [11] was “inactive” in each case.
`CCOC(=O)N1CCN(/[N+]([O-])=N/Oc2ccc([N+](=O)[O-])cc2[N+](=O)[O-])CC1`: the Potency in experiment [1] was 4.78 µM (active); in [8], 14.2 µM (active); in [7] it was 2.25 µM (active); in experiment [12] it was 4.68 µM (active); in experiment [13], 2.95 µM (active); in [14], 1.86 µM (active). Further, the Potency was 2.95 µM (active) in experiment [15], 2.09 µM (active) in [16] and 2.95 µM (active) in experiment [17]. Also, the Potency result in experiment [2], in experiment [3] and in experiment [6] was “inactive” each time.
Consider `CNC(=O)Oc1ccc2c(c1)[C@]1(C)CCN(C)[C@@H]1N2C`, for which the activation in experiment [1] is -31.1% and -29.5% and 2.6%. The Potency result in experiment [2], in experiment [3] and in [9] was “inactive” throughout. For the same compound, the Potency in experiment [4] is 8.96 µM (active).
For `CN(C)CCC(c1ccccc1)c1ccccn1` (stereo not given), the activation in experiment [1] is -2.82% and -9.55% and -25.6%. Besides, the Potency entry in [2], in experiment [3], in [10], in experiment [9] and in experiment [11] was “inactive” throughout.
In the case of `O=c1c(O)c(-c2cc(O)c(O)c(O)c2)oc2cc(O)cc(O)c12`, the activation in experiment [1] was -9.12% and -2.85%. Moreover, the Potency entry in [2], in experiment [3], in [4], in experiment [7], in experiment [13] and in experiment [18] was “inactive” each time. The Potency result in experiment [15], in [16] and in experiment [17] was “inactive” throughout. For the same compound, in [8], the Potency is 5.65 µM (active).
With `Brc1ccc([C@H]2CN3CCSC3=N2)cc1`, in [1], the activation is -4.33% and 7.97%. Also, the Potency result in [2], in experiment [3], in experiment [6], in experiment [4], in [8] and in experiment [9] was “inactive” in each case. Moreover, the Potency result in [7], in experiment [11] and in experiment [5] was “inactive” each time.
For `CCCn1cnc2c1c(=O)n(CCCCC(C)=O)c(=O)n2C`, in experiment [1], the activation is 0.837% and -17.3%. Further, the Potency result in experiment [2], in experiment [3], in experiment [6], in [4], in [8] and in experiment [9] was “inactive” in each case. The Potency entry in experiment [7] and in experiment [5] was “inactive” in each case.
Regarding `NS(=O)(=O)c1ccc(-n2nc(C(F)(F)F)cc2-c2ccc(Cl)cc2)cc1`, in experiment [1], the activation was -38.9% and -11.9%. The Potency entry in [2], in experiment [3], in [10], in [9] and in experiment [11] was “inactive” each time.
Consider `N=C(N)c1ccc(N)cc1`, for which the activation in experiment [1] was -28.3%. For the same compound, the Potency result in experiment [2], in [3], in [6], in [4] and in experiment [7] was “inactive” throughout.
As to `O=C(/C=C/c1ccc(O)cc1)c1ccc(O)cc1O`, the activation in [1] is -26.4%. The Potency entry in experiment [2], in experiment [3], in experiment [6] and in experiment [15] was “inactive” in each case. Also, the Potency is 1.2 µM (active) in experiment [4]; 0.504 µM (active) in experiment [8]; 3.18 µM (active) in experiment [5]; 14.8 µM (active) in experiment [13]; 11.8 µM (active) in experiment [14]; 9.34 µM (active) in experiment [18]. Besides, the Potency in [16] was 26.3 µM (active).
On to `Cc1scc2c1N(C(=O)CN1CCN(C)CC1)c1ccccc1NC2=O`, for which, in [1], the activation is -13.4% and -3.34%. Moreover, the Potency entry in experiment [2], in experiment [3], in [6], in experiment [4], in experiment [8] and in experiment [7] was “inactive” in each case.
